We go through four compounds from PubChem BioAssay (NCATS).

Values joined by “and” are separate entries in the source; they are usually repeats but may differ in a detail not shown here. Equal entries are not always repeated. Results filed as inconclusive are left out. Active and inactive are the calls of the source. Calls follow the shape of the dose curve; as a rule, active = well fitted inhibition curve with a large enough effect; inconclusive = small, poorly fitted or top-dose-only effect; inactive = flat fitted curve, though single readings scatter.
% is scaled to controls: 0 for no effect and ±100 for the full control effect.

System in the first assay: not listed separately
The assay is described as follows: Drug repurposing screens with cells derived from glioblastoma tumor samples (AID 1345199). Also: nearly all actives have a fitted effect of over 40% in size. Conditions: GBM patient neurospheres viability, ATP luminescence, 48 h; at 46.1 µM (top of the series); tumour line C. In a few lines:
(§1)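 Primary testing used CD133+ neurospheres from four GBM patients, seven concentrations, 48 h exposure and ATP-based viability; confirmation added three slower-growing patient lines.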
Turning to `CC[C@H]1OC(=O)C[C@@H](O)[C@H](C)[C@@H](O[C@@H]2O[C@H](C)[C@@H](O)[C@H](N(C)C)[C@H]2O)[C@@H](CCN2C[C@H](C)C[C@H](C)C2)C[C@@H](C)C(=O)/C=C/C(C)=C/[C@@H]1CO[C@@H]1O[C@H](C)[C@@H](O)[C@@H](OC)[C@H]1OC`, the activity, negative = cell killing is -6.47% (inactive).
Same read-out and setting: the value for `C[C@]12C=CC(=O)C=C1CC[C@@H]1[C@@H]2[C@@H](O)C[C@@]2(C)[C@H]1CC[C@]2(O)C(=O)COC(=O)CCC(=O)O` was 7.76% (inactive); that for `CCC(=O)NS(=O)(=O)c1ccc(-c2c(-c3ccccc3)noc2C)cc1` was -3.29% (inactive).
For the compound `CCC[C@@H]1C[C@@H](C(=O)N[C@@H]([C@H]2O[C@H](SC)[C@H](OP(=O)(O)O)[C@@H](O)[C@H]2O)[C@H](C)Cl)N(C)C1`, the activity, negative = cell killing is -6.5% (inactive) and -2.32% (inactive).

The subject of another assay is astro (control astrocytes). The description is as above. The settings on record: viability, ATP luminescence, 48 h; series mostly up to 45.9 µM; activity, negative = cell killing: at the top concentration. In a few lines: as §1
In the case of `CC[C@H]1OC(=O)C[C@@H](O)[C@H](C)[C@@H](O[C@@H]2O[C@H](C)[C@@H](O)[C@H](N(C)C)[C@H]2O)[C@@H](CCN2C[C@H](C)C[C@H](C)C2)C[C@@H](C)C(=O)/C=C/C(C)=C/[C@@H]1CO[C@@H]1O[C@H](C)[C@@H](O)[C@@H](OC)[C@H]1OC`, the “activity, negative = cell killing” value was -12.8% (inactive).
Turning to `C[C@]12C=CC(=O)C=C1CC[C@@H]1[C@@H]2[C@@H](O)C[C@@]2(C)[C@H]1CC[C@]2(O)C(=O)COC(=O)CCC(=O)O`, the “activity, negative = cell killing” value was -15.1% (inactive).
Still for that read-out and setting: the same measure for `CCC(=O)NS(=O)(=O)c1ccc(-c2c(-c3ccccc3)noc2C)cc1`: -17.7% (inactive).
For the compound `CCC[C@@H]1C[C@@H](C(=O)N[C@@H]([C@H]2O[C@H](SC)[C@H](OP(=O)(O)O)[C@@H](O)[C@H]2O)[C@H](C)Cl)N(C)C1`, the Potency entry is “inactive”.
